Compounds with a hit are over-represented: about 12% of the library has one in this group of screens.
HP1b binding inh: HP1-beta chromodomain-methylated histone interaction inhibition; actives 0.56% (n = 390,000); Potency, µM (series often up to 114 µM), without a hit: top-dose activity change, negative = inhibition, usual class: inhibitors; AlphaScreen HP1-beta / biotin-H3K9me3 peptide binding; note: nearly all actives have a fitted effect of over 70% in size
Target sequence (P83916 whole entry, looked up): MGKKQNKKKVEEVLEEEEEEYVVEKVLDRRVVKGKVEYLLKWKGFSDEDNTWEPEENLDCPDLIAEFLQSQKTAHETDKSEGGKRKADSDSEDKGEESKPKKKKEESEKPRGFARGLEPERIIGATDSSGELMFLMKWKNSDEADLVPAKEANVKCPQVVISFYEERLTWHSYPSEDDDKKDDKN
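HP1-beta protein (50 nM final) preincubated 30 min at room temperature with biotinylated H3(1-18)K9me3 peptide (50 nM) in PBS pH 7.4, 0.01% Tween-20, then compound added for 30 min. AlphaScreen streptavidin donor/nickel chelate acceptor beads (10 ug/mL final), 30 min dark, luminescence read.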
JMJD2A Tudor inh: JMJD2A Tudor domain (human) inhibition; O75164; AlphaScreen JMJD2A-Tudor / H3K4me3 peptide binding; Potency, µM (series often up to 114 µM), without a hit: at the highest dose activity change, negative = inhibition, most hits filed as inhibitors; actives 4.4% (n = 390,000); note: % is set by controls: 0 for no effect and ±100 for the full control effect; nearly all actives have a fitted effect of over 50% in size
BAZ2B block: BAZ2B (human) inhibition | Q9UIF8 | AlphaScreen BAZ2B-H3K14Ac peptide displacement | Potency, µM (top dose mostly 114 µM), for inactives: top-dose activity change, negative = inhibition, most hits filed as inhibitors | actives 4.4% (n = 360,000); note: % is set by controls: 0 for no effect and ±100 for the full control effect; nearly all actives have a fitted effect of over 60% in size
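AlphaScreen displacement: compounds (up to 110uM) incubated 30 min at room temperature with a preformed 50 nM BAZ2B/50 nM biotinylated H3K14Ac peptide complex in PBS pH 7.4 with Tween-20. Donor and acceptor beads at 10 ug/mL final added, 20 min light-protected before reading.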
G9a inh: inhibitors of human histone lysine methyltransferase G9a. actives 8.8% (n = 350,000). AID 504332. Potency, µM (highest dose often 102 µM), inactives show at the top dose activity, negative = inhibition, actives largely listed as inhibitors. G9a H3K9 monomethylation, AlphaScreen, 2 h. Q96KQ7; note: % is set by controls: 0 for no effect and ±100 for the full control effect; nearly all actives have a fitted effect of over 75% in size
Target sequence (Q96KQ7 913-1193 limits assumed): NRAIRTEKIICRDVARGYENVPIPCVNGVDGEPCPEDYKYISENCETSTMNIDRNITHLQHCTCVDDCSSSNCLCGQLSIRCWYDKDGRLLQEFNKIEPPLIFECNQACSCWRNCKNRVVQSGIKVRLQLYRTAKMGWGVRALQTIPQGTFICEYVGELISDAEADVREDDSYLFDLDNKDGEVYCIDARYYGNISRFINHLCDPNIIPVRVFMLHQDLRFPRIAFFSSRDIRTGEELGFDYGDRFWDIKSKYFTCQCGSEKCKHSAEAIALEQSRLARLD
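Chemiluminescent proximity detection of H3K9 monomethylation, read after 10 min bead incubation in the dark. Reaction: 20 nM G9a, 500 nM biotin-H3K9 peptide, 20 uM SAM cofactor, 2 h, room temperature, following 15 min enzyme-compound preincubation.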
L3MBTL1 inh: L3MBTL1 (human) inhibition; Q9Y468; AlphaScreen L3MBTL1–H3K9me1 peptide binding; Potency, µM (doses to about 57.1 µM), for the others: at the highest dose activity, negative = inhibition, hits mostly inhibitors; actives 0.66% (n = 230,000); AID 485360; note: % is set by controls: 0 for no effect and ±100 for the full control effect; nearly all actives have a fitted effect of over 60% in size
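L3MBTL1 50 nM + b-AHA-H3(1-15)K9me1 75 nM, 30 min RT; compound added, 30 min RT; streptavidin donor/Ni-chelate acceptor beads 10 ug/mL each final, 30 min RT dark; AlphaScreen read.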
Sfp inh: blocks B. subtilis Sfp PPTase activity; Biochemical Sfp PPTase activity, qHTS; Potency, µM, for inactives: largest response in the series, negative = inhibition, most hits filed as inhibitors; actives 3.5% (n = 310,000); AID 1490;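 note: the enzyme is Sfp with the accession as filed and its product quenches rhodamine fluorescence; 0% = enzyme reaction without inhibitor and -100% = no enzyme wells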
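Buffer: 50 mM Hepes-Na pH 7.6, 10 mM MgCl2, 0.01% Nonidet P-40, 0.01% BSA. Enzyme 15 nM, pre-exposed to compound 15 min; substrates then added and fluorescence change tracked over 30 min.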
Starred values were filed as active, the others as inactive; ? = inconclusive; · = no result shown; ! = a repeat was not active; [ ] = another dose, or the depositor's remark. Calls come from the whole dose curve; as a rule, active = well fitted curve in the direction sought with a large enough effect; inconclusive = small, poorly fitted or top-dose-only effect, or another doubt; inactive = no such curve, though single readings can be large; an effect the other way counts as inactive or inconclusive. Potency is the fitted concentration of half-maximal effect.

SMILES	HP1b binding inh	JMJD2A Tudor inh	BAZ2B block	G9a inh	L3MBTL1 inh	Sfp inh
N#CCCCS(=O)(=O)c1ccccc1	·	·	·	·	·	23.0%
Cc1cccc(CSc2ccc(-c3ccco3)nn2)c1	25.8%	7.6%	-37.8%	-20.5%[59 µM]	0.3%	?
COC(=O)c1c(NS(=O)(=O)c2ccc(C)cc2)sc2c1CCC(C)C2 (stereo unspecified)	11.7%	-15.5%	-1.5%	6.5%[59 µM]	2.8%	15.8%
O=C(CSc1ccccc1C(=O)N1CCN(c2ccccc2)CC1)N1CCCC1	42.8%	2.7%	-5.1%	12.6µM*	0.8%	·
CCN1C(=O)C(Cc2nc3ccccc3c(=O)n2-c2ccc(OC)cc2)c2cc(C)ccc21 (stereo unspecified)	2.2%	?	?	?	·	·
Cc1cc(C)c(-n2c(C)cc(/C=C3/NC(=O)NC3=O)c2C)c(C)c1	?	?	50.1µM*	?	-20.5%	-18.9%
CC(=O)N1CCN(c2ccc(NC(=O)c3cccc(C)c3)cc2)CC1	5.6%	-6.8%	-5.3%	·	-0.2%	7.1%
c1ccc(COc2cccc(CNCc3cccnc3)c2)cc1	19.0%	?	50.1µM*	?	-1.0%	-7.3%
COc1cc(NC2c3ncccc3C(=O)N2Cc2ccco2)cc(OC)c1OC (stereo unspecified)	20.5%	-20.3%	-8.2%	35.5µM*	·	-29.9%
COc1cccc(CN2CCC(C(=O)N3CCN(Cc4ccc5c(c4)OCO5)CC3)CC2)c1OC	?	3.16µM*	-13.2%	1.2%	·	17.8%
CCN(c1ccccc1)S(=O)(=O)c1ccc(OC)c(NC(=O)c2cc(Cl)ccn2)c1	33.2%	-4.1%	-2.3%	56.2µM*	-6.7%	·
O=C(O)c1ccc(Nc2nc(-c3cc4ccccc4oc3=O)cs2)cc1O	31.6µM*	31.6µM*	28.2µM*	39.8µM*	?	35.5µM*
CC(C)(C)N=C1C([N+](=O)[O-])=CC=C2C1=NC1(CCCCC1)N2O	25.1µM*	6.31µM*	5.62µM*	3.55µM*	?	?
CCCCOc1ccc(CNC(=O)Cc2ccc(NC(=O)N3CCCCc4ccccc43)cc2)cc1	10.2%	79.4µM*	-19.2%	-5.2%[59 µM]	·	·
Cc1occc1C(=O)NCc1ccc(C(=O)O)o1	29.7%	-3.2%	-0.6%	3.8%[12.7 µM]	·	50.1µM*
CCCCCOc1ccc(/C=c2\sc3nc(=O)c(-c4ccccc4)nn3c2=O)cc1OC	2.0%	-4.3%	-5.1%	-9.4%[59 µM]	-0.6%	-6.7%
CS(=O)(=O)C1=NSC2=NC(=O)/C(=C\c3ccc(OC(=O)c4ccco4)c(Br)c3)C(=N)N21	-5.3%[57 µM]	?	56.2µM*	20µM*	·	-17.4%
COc1ccccc1CNCCCCCCNCCCCCCCCNCCCCCCNCc1ccccc1OC	·	·	·	10µM*!	·	?
O=C1CSC(c2ccc([N+](=O)[O-])cc2)N1Cc1ccccc1 (stereo unspecified)	35.6%	-27.1%	-32.2%	-6.7%	0.4%	13.0%
CCCN1CCc2nc(N3CCN(c4ncccn4)CC3)ncc2C1	26.1%	89.1µM*	50.1µM*	31.6µM*	·	·
CCCn1nc(C(=O)NNC(=O)CSC(C)C(=O)Nc2cc(C)on2)c2ccccc2c1=O (stereo unspecified)	32.0%	-2.2%	-9.3%	22.4µM*	·	14.0%
Cc1ccn2c(Nc3ccc4c(c3)OCCO4)c(-c3ccc(C)o3)nc2c1	-7.3%	44.7µM*	31.6µM*	25.1µM*	·	·
Cn1nc(-c2ccccc2)c(C(=O)Nc2ccc(Cl)cc2)c1Cl	16.7%	-9.2%	-28.7%	12.0%	-2.5%	1.7%
Cc1ccc(C)c(-n2c(Cc3cc(=O)[nH]c(=O)[nH]3)nnc2SC(C)C)c1	91.7%	-13.8%	6.6%	50.1µM*	5.7%	-4.8%
CN(CC(=O)Nc1ccccc1Cl)C1CCCCC1	33.6%	19.6%	16.1%	29.1%	5.5%	12.7%
SMILES	HP1b binding inh	JMJD2A Tudor inh	BAZ2B block	G9a inh	L3MBTL1 inh	Sfp inh
COc1cccc(Nc2ncc3ncc(=O)n(CCc4ccccc4)c3n2)c1	·	·	·	-15.2%[0.501 µM]	·	-6.1%
O=C(O)/C=C/c1cn(-c2ccccc2)nc1-c1ccc(-c2ccc([N+](=O)[O-])cc2)o1	?	44.7µM*	50.1µM*	50.1µM*	-9.3%	25.1µM*
CC(=O)NN1C(=O)/C(=C\c2ccccc2)SC1=S	25.3%	-26.1%	-28.5%	11.9%	-3.8%	13.0%
c1ccc(CSc2ccc(-c3ccco3)nn2)cc1	30.1%	-7.7%	-3.9%	25.1µM*	-8.3%	31.6µM*
CCNC(=O)N(C)C[C@H]1N[C@@](Cc2ccccc2)(C(=O)OC)[C@H]2C(=O)N(C)C(=O)[C@@H]12	14.7%	-22.5%	·	·	3.2%	·
CN(C)CCCNC(=O)c1ccc(-c2ccccc2)cc1	21.4%	-12.3%	6.2%	-5.1%	-5.1%	9.2%
O=C(NNC(=S)NC(=O)c1cccs1)c1ccc(NC(=O)c2ccccc2)cc1	13.5%	-27.4%	-2.7%	1.6%[59 µM]	9.4%	16.2%
O=C1N=C(c2ccccc2)S/C1=C\c1cccs1	-74.0%	22.4µM*	?	1.41µM*	·	35.5µM*
CN1CCN(S(=O)(=O)c2cccc(C(=O)N(C)CC(=O)Nc3ccc(F)c(F)c3F)c2)CC1	14.5%	-21.4%	?	1.78µM*	7.4%	·
Clc1ccccc1N1CCN(Cc2c[nH]c3ccccc23)CC1	?	20µM*	·	·	·	·
Cc1ccccc1CN1CCCC(C(=O)N2CCCCC2)C1 (stereo unspecified)	?	22.4µM*	79.4µM*	25.1µM*	·	-25.9%
CCCCCCC(=O)N(O)C1CC(=O)N(c2ccc(C)cc2)C1=O (stereo unspecified)	?	14.1µM*	2.8%	1.26µM*	·	20µM*
CSc1nc2c(cc1C#N)CCCCC2	57.2%	41.4%	64.4%	-5.6%[59 µM]	16.2%	2.9%
Nn1c(SCc2ccccc2)nnc1-c1ccco1	97.5%	-13.1%	9.8%	-36.8%	2.1%	15.6%
Cc1cc(C)nc(N(C#N)S(=O)(=O)c2ccc(Br)cc2)n1	·	·	?	-33.2%[59 µM]	·	5.0%
CCOC(=O)c1c(-c2ccccc2)csc1NC(=O)c1cc(-c2cccc(OC)c2)on1	-20.4%	6.1%	-1.6%	3.98µM*	·	·
CCCC/C=C/[C@H](c1ccccc1)[C@H](CO)Cc1ccc([N+](=O)[O-])cc1	31.2%	-10.3%	·	·	·	11.0%
CC1CN(C(=O)N2CCC(C(=O)NCCCc3ccccc3)CC2)c2cc(Cl)ccc2O1 (stereo unspecified)	-2.6%	-23.0%	?	?	·	·

Compound activity: PubChem BioAssay, National Center for Advancing Translational Sciences (NCATS)
